From PubChem BioAssay AID720486 (Milwaukee Institute for Drug Discovery, 2013)
The other results are listed elsewhere or left out. Values without a mark were called inactive.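 Rule for the calls: active = inhibition of at least 50%; inactive = the rest.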

Target: Single-stranded DNA-binding protein (Escherichia coli (strain K12)) (UniProt P0AGE0)
Assay: E. coli SSB-DNA binding inhibitors, counter-screen for HCV NS3 helicase inhibitor project, biochemical, fluorescence polarization, selected ChemBridge compounds (AID 720486);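 note: displacers lower Cy5 polarization so higher inhibition means more SSB displaced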
Settings: E. coli SSB binding Cy5-dT15, fluorescence polarization; at 100 µM; stronger effect = higher value

Sequence of Single-stranded DNA-binding protein (Escherichia coli (strain K12)) (P0AGE0 whole entry, looked up): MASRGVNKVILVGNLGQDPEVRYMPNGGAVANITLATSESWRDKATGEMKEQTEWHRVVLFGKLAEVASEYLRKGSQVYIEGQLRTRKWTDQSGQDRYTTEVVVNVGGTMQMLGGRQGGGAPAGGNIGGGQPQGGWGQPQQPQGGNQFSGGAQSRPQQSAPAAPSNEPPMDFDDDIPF

## CCOc1cc(C=C2C(=O)NC(=O)NC2=O)cc(Br)c1OCCOc1ccccc1C
  inhibition: 36.9%
